Measured values: PubChem BioAssay AID488789 (Broad Institute, 2010)
Results with a measured potency or affinity are listed apart. Results filed as inconclusive are left out. Activity calls are given as the source filed them.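 How the source made its calls: active means samples whose fitted half-maximal inhibition concentration is no more than ten times the top valid dose tested; inconclusive means flat response between -70 and -30, or invalid curve fit; inactive means flat within 30 of zero, potency above limit, or signal rising.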

Biological target: Trypsin (Sus scrofa) (UniProt P00761)
Sequence (P00761 whole entry, looked up): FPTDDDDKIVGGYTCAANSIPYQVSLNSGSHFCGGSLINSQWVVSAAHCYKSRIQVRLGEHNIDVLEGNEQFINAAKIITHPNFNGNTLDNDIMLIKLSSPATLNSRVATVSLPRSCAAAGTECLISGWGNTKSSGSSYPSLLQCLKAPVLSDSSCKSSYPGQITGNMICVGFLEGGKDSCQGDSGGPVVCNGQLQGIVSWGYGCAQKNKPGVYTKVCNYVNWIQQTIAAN
Experiment: porcine trypsin inhibitors, dose response, selectivity assay for Rce1 protease inhibitor project, biochemical, quenched peptide fluorescence, cherry-pick (AID 488789)
Conditions: quenched peptide cleavage fluorescence; series mostly up to 10 µM; activity change, negative = inhibition: at the top concentration

Activity change, negative = inhibition, inactive:
Cc1cccc(OCCN2C(=O)C(=O)c3cc(C)ccc32)c1 -0.333%, COc1ccc(NS(=O)(=O)c2c(C)cc(C)cc2C)cc1 3.93%, C[C@@]12CCC=C[C@H]1[C@H](c1ccc(/C=C/c3ccccc3)cc1F)N(Cc1ccccc1)C2=O -6.03%, COc1cc2c(cc1OC)C(C)N(C(=O)CCNC(=O)c1ccccc1)CC2 (configuration not stated) -1.59%, COC(=O)c1ccccc1NC(=O)NCc1cccnc1 -11.2%, COc1ccccc1NC(=O)CN(c1ccc(C23CC4CC(CC(C4)C2)C3)cc1)S(C)(=O)=O 13.8%, CCN(Cc1ccccc1)c1ccc(/C=N/N=C(N)N)cc1 3.18%, CC(C)NCC(O)COCCOc1ccc(Br)cc1 (configuration not stated) 11.8%, O=C(N/N=C/C1CC=CCC1)c1ccc(O)cc1O (configuration not stated) 7.39%, CCCCOc1ccc(Cc2c(COCC)[nH]c(=S)[nH]c2=O)cc1 5.62%, CCOc1cccc(-c2c(C(=O)N/N=C/c3cccs3)nnn2-c2nonc2N)c1 21%, COCCNc1nc(N)c([N+](=O)[O-])c(N2CCCCCC2)n1 13.4%, CC(=O)NC(Cc1c[nH]c2ccccc12)C(=O)O (configuration not stated) 9.84%, CC(CCc1ccccc1)NCC(O)c1ccc(O)c(C(N)=O)c1 (configuration not stated) -6.32%, CCN1CCN(c2ccc(NC(=O)c3cccc(OCc4ccccc4)c3)cc2)CC1 0.479%, CC1(c2ccc(OCC#N)cc2)C=C(c2ccc(OCC#N)cc2)n2nc(C(F)(F)F)nc2N1 (configuration not stated) 5.89%, Cc1cc(N/N=C/c2ccc(O)c(C)c2O)nc(-c2ccccc2O)n1 7.21%, C/C=C(/C)C(=O)O[C@H]1[C@@H](O)c2c(ccc3ccc(=O)oc23)OC1(C)C -4.87%, CC1(C)CC2CC(C)(CN2S(=O)(=O)c2ccc(N)cc2)C1 (configuration not stated) -1.27%, O=C1CN(C(=O)NCC(=O)N2CCCC2)c2ccccc2N1 0.151%, COc1ccc(-c2c(C)oc3c(CN4CCN(C)CC4)c(O)ccc3c2=O)cc1 4.54%, Oc1c(N=NC(=S)Nc2ccccc2F)c2ccccc2n1Cc1ccccc1F 2.08%, O=C(O)CCC(=O)c1ccc(-c2ccccc2)cc1 6.17%, CN(C)C(=O)COc1ccc2ccc(=O)oc2c1 -6.92%, O=C1CN(S(=O)(=O)c2ccc([N+](=O)[O-])cc2)CC(=O)N1 10.3%, CN(C(=O)c1ccc2c(c1)SC1=NS(=O)(=O)CCN12)C(c1ccccc1)c1ccccc1 7.2%, Cc1ccc(SCc2c(C(=O)N/N=C/c3ccccc3)nnn2-c2nonc2N)cc1 1.99%, Cc1cccc2sc(N(CCN(C)C)C(=O)c3ccc4ccccc4c3)nc12 2.05%, Cc1cc(Cl)c2oc(C(=O)N3CCN(C(=O)c4ccco4)CC3)c(C)c2c1 11.6%, CN1CCN(C(=O)c2ccc(-c3cccs3)s2)CC1 -11.7%, CCn1cc(/C=C(\NC(=O)c2ccccc2Cl)C(=O)N2CCOCC2)c2ccccc21 -4.21%, O=C(N/N=C/c1cn(Cc2ccccc2)c2ccccc12)c1cc(O)cc(O)c1 -6.64%, CCOc1ccc(N(CC(=O)NC2CC3CCC2C3)S(=O)(=O)c2ccccc2)cc1 (configuration not stated) -1.05%, Cc1cc2cc(C(=O)N3CCc4c([nH]c5ccccc45)C3c3ccccn3)ccc2o1 (configuration not stated) 3.48%, CN(C)CCN(C(=O)c1ccc2ccccc2c1)c1nc2ccc(F)cc2s1 2.44%, CC(=O)NN1C(=O)c2ccccc2NC1c1ccccc1 (configuration not stated) 5.62%

outcome, inactive:
NC(=NCCCCCCN=C(N)/N=C(\N)Nc1ccc(Cl)cc1)/N=C(\N)Nc1ccc(Cl)cc1
